Laboratory results as given in PubChem BioAssay (NCATS).
Records with an inconclusive call do not appear. Where a call stands in place of a potency, no number is given. Calls of active or inactive are those of the source. Calls follow the shape of the dose curve; as a rule, active = well fitted curve in the direction sought with a large enough effect; inconclusive = small, poorly fitted or top-dose-only effect, or another doubt; inactive = no such curve, though single readings can be large or run the other way.

What follows are compounds tested against Calcium and integrin-binding protein 1 (Homo sapiens) (UniProt Q99828) (assay: Validation qHTS for Identification of Calcium Integrin Binding protein 1 (CIB1) Competitor (AID 1508618)). Details: CIB1-GST / FITC-alphaIIb peptide fluorescence polarization; series mostly up to 114 µM.
Calcium and integrin-binding protein 1 (Homo sapiens), sequence (Q99828 whole entry, looked up): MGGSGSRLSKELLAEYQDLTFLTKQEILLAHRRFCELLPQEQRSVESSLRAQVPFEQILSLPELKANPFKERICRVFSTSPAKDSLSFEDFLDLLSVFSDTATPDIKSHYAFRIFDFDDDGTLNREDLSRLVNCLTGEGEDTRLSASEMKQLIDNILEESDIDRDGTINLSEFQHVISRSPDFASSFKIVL
Excerpt: Assay Provider: Ulhas P. Naik, PhD
Sidney Kimmel Medical College
Thomas Jefferson University, Philadelphia, PA
Primary function of platelets is to maintain hemostasis. At the site of vascular injury, platelets adhere to adhesive proteins such as collagen and von Willebrand factor. Adherent platelets are activated and generate soluble platelet agonists such as thrombin, ADP and thromboxane A2. Following exposure of circulating platelets to these agonists, results in platelet shape change, granule secretion and activation of platelet integrin alphaIIb-beta3. Ligand binding to activated integrin alphaIIb-beta3 triggers outside-in signaling, leading to platelet aggregation, stabilization of platelet plug, and clot retraction. Upon atherosclerotic plaque rupture also causes platelet plug formation, which underlies a number of cardiovascular diseases such as myocardial infraction and stroke. A number of anti-platelet drugs such as aspirin, clopidogrel, prasugrel, vorapaxar, and eptifibatide are currently available to prevent the thrombotic complications. However, these anti-platelet agents have several limitations including inherent variability in individual responses, developing resistance, and serious bleeding side effects. For these reasons they are not suitable for long-term protection. Based on the experiences with current anti-platelet drugs, it appears that the most useful therapeutic approach is to intersect the secondary responses such as integrin outside-in signaling or recruitment of platelets by TxA2 and secreted ADP. Compounds, which can largely preserve the primary hemostatic function of platelets but inhibit secondary response will be most desired therapeutic agents for treatment of cardiovascular disease.
CIB1 is a calcium integrin binding protein, which specifically interact with the alphaIIb subunit of integrin alphaIIb-beta3. Binding of CIB1 to alphaIIb regulates the outside-in signaling in platelets, which is needed for thrombus stabilization and thrombus growth. […] Therefore, we propose that discovery of a small molecule that can prevent the association of CIB1 and alphaIIb-beta3 will be a potential anti-platelet agent that can block the thrombus formation without undue effect on hemostasis.
To develop fluorescence polarization (FP) assay using fluorescently labeled alphaIIb peptide and CIB1 protein. Using FP assay characterize the binding affinity, competitive inhibition, and acceptable Z factor (0.5 to1) in order to perform the HTS to identify small molecule compound that can prevent CIB1 binding to platelet integrin alphaIIbbeta3. This assay is screened against the NCATS LOPAC library to validate the amenability of the assay to qHTS.
[1] Naik MU, Nigam A, Manrai P, et al. CIB1 deficiency results in impaired thrombosis: the potential role of CIB1 in outside-in signaling through integrin alpha IIb beta 3. J Thromb Haemost. 2009;7(11):1906-1914. doi:10.1111/j.1538-7836.2009.03581.
SEQUENCE No. (1, 2, 3, etc.); […] (e.g., Cells, Incubation, Reagent, etc.); VALUE and DESCRIPTION.
1; Reagent; 3 uL; Protein or buffer (4/3x)
2; Compound; 46 nL; Control inhibitor / compound library
3; Time; 15 min; Room temperature incubation
4; Reagent; 1 uL; Fluorescent labeled peptide (4x)
5; Time; 1000 rpm; Centrifuge
6; Time; 15 min; Room temperature incubation
7; Detection; Ex 480/ Em 540; ViewLux Fluorescence Read
NOTES (numbers refer to sequence above)
1; Protein Mixture: C1B1-GST (final concentrations of 1 uM). Buffer composition: 5 mM HEPES pH 7.4, 125 mM NaCl, 5 mM CaCl2, 0.01% Tween20.
2; Control Inhibitor: unlabeled peptide (final concentration range 17.4 nM to 572 uM). Compound Library final concentration range 18.3 nM to 114 uM.
3; Room temperature incubation.
4; Fluorescent Labeled Peptide: FITC-aIIb (final concentration of 100 nM). Sequence of alphaIIb peptide: Acetyl-[…]-FITC (purity is 95.83%).
6; Room temperature incubation.
[…]
For CC(C)(C)c1cc(C=C(C#N)C#N)cc(C(C)(C)C)c1O, the Potency was “inactive”.
In the case of CN1CC[C@@]2(C)c3cc(O)ccc3N(C)C12 (stereo not given in full), the Potency was “inactive”.
In the case of NC(C(=O)O)c1cc(=O)[nH]o1 (stereo not given), the Potency was “inactive”.
With N=C(N)c1ccc(CS(=O)(=O)F)cc1 the Potency was “inactive”.
With CCCN(CCC)[C@@H]1CCc2cccc(O)c2C1 the Potency was “inactive”.
With CC(=O)OCC1=C(C(=O)O)N2C(=O)[C@@H](NC(=O)CCC[C@@H](N)C(=O)O)[C@H]2SC1 the Potency was “inactive”.
With CCCN(CCC)C1Cc2cc(OC)c(OC)cc2C1 the Potency was “inactive”.
In the case of C[C@@H]1O[C@@H](O[C@H]2C[C@@H](O)[C@]3(CO)[C@@H]4C(CC[C@]3(O)C2)[C@@]2(O)CC[C@H]([C@@H]3COC(=O)C3)[C@@]2(C)C[C@H]4O)[C@H](O)[C@H](O)[C@H]1O (stereo not given in full), the Potency was “inactive”.
In the case of CCCCCCCCCCCCCC(=O)O[C@@H]1[C@@H](C)[C@@]2(O)[C@@H](C=C(CO)C[C@@]3(O)C(=O)C(C)=C[C@@H]23)C2C(C)(C)[C@@]21OC(C)=O (stereo not given in full), the Potency was “inactive”.
In the case of CCCn1c(=O)c2[nH]c(C3CCCC3)nc2n(CCCOC(=O)c2ccc(S(=O)(=O)F)cc2)c1=O, the Potency was “inactive”.
In the case of C[C@H]1C2Cc3ccc(O)cc3[C@@]1(C)CCN2CC1CC1, the Potency was “inactive”.
For Clc1ccc(N2CC3CCC(C2)N3)nn1, the Potency was “inactive”.
With C[N+]1(C)CCN(c2ccccc2)CC1 the Potency was “inactive”.
With O=[N+]([O-])c1cc(O)c(O)c([N+](=O)[O-])c1 the Potency was “inactive”.
In the case of OCc1cnc[nH]1, the Potency was “inactive”.
With Cc1sc2ccccc2c1CC1=NCCN1 the Potency was “inactive”.
In the case of CCCN(CCC)[C@H]1CCc2c(F)ccc(O)c2C1, the Potency was “inactive”.
CC(C)(C)OC(=O)NC1[C@H]2CNC[C@@H]12 (stereo not given in full) was tested, and the Potency was “inactive”.
With C[N+]1(C)CCc2cc3c(cc2[C@H]1[C@@H]1OC(=O)c2c1ccc1c2OCO1)OCO3 the Potency was “inactive”.
With COc1ccc2c(c1)C13CCCCC1C(C2)N(C)CC3 (stereo not given) the Potency was “inactive”.
Cc1cc([C@@H]2CCCN2C)on1 was tested, and the Potency was “inactive”.
With CCCN(CCC)CCc1ccc(O)c(O)c1 the Potency was “inactive”.
With Oc1ccc2c3c1O[C@H]1c4[nH]c5ccccc5c4C[C@@]4(O)C(C2)N(CC2CC2)CCC314 (stereo not given in full) the Potency was “inactive”.
CC(C)(O)[C@@H]1C2OC(=O)[C@@H]1[C@]1(O)C[C@H]3O[C@]34C(=O)O[C@H]2[C@]14C (tested in a mixture with another compound) was tested, and the Potency was “inactive”.
N[C@@]1(C(=O)O)CC[C@@H](C(=O)O)C1 was tested, and the Potency was “inactive”.
With CN1CC[C@@]2(C)c3cc(OC(=O)Nc4ccccc4)ccc3N(C)[C@@H]12 the Potency was “inactive”.
In the case of Oc1ccc2c3c1O[C@H]1c4oc5ccccc5c4C[C@@]4(O)C(C2)N(CC2CC2)CCC314 (stereo not given in full), the Potency was “inactive”.
In the case of NCC(CP(=O)(O)O)c1ccc(Cl)cc1 (stereo not given), the Potency was “inactive”.
Cc1c2ccncc2c(C)c2c1[nH]c1ccccc12 was tested, and the Potency was “inactive”.
For CCNC(=O)[C@H]1O[C@@H](n2cnc3c(N)ncnc32)[C@H](O)[C@@H]1O, the Potency was “inactive”.
NNC(N)=O was tested, and the Potency was “inactive”.
With COC(=O)N1CCN(C(=O)Cc2ccc(Cl)c(Cl)c2)C(CN2CCCC2)C1 (stereo not given) the Potency was “inactive”.
For NC(=O)CI, the Potency was “inactive”.
With COc1ccc2c(c1O)-c1cccc3c1[C@@H](C2)N(C)CC3 the Potency was “inactive”.
O=C1/C(=C/c2ccccc2)C[C@@]2(O)[C@H]3Cc4ccc(O)c5c4[C@@]2(CCN3CC2CC2)[C@H]1O5 was tested, and the Potency was “inactive”.
O=S1(=O)N(CCN2CC=C(c3c[nH]c4cc(F)ccc34)CC2)c2cccc3c2N1CCC3 was tested, and the Potency was “inactive”.
For C[C@H](Cc1ccc2c(c1)OC(C(=O)O)(C(=O)O)O2)NC[C@H](O)c1cccc(Cl)c1, the Potency was “inactive”.
COc1ccc(CNC(=O)/C=C/c2ccc3[nH]cc(CCN(C)C)c3c2)cc1 was tested, and the Potency was “inactive”.
In the case of CN1CCc2cc(O)cc3c2[C@H]1Cc1ccc(O)c(O)c1-3, the Potency was “inactive”.
With N#CCCN the Potency was “inactive”.
